L3MBTL1 inh: qHTS Assay for the Inhibitors of L3MBTL1; AlphaScreen L3MBTL1–H3K9me1 peptide binding; Potency, µM (doses to about 57.1 µM), for inactives: at the top dose activity, negative = inhibition, actives largely listed as inhibitors; 230,000 compounds, 0.66% hits; AID 485360, 2010; note: % is set by controls: 0 for no effect and ±100 for the full control effect; nearly all actives have a fitted effect of over 60% in size
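L3MBTL1 50 nM + b-AHA-H3(1-15)K9me1 75 nM, 30 min RT; compound added, 30 min RT; streptavidin donor/Ni-chelate acceptor beads 10 ug/mL each final, 30 min RT dark; AlphaScreen read.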
JMJD2A Tudor: qHTS Assay for Inhibitors of JMJD2A-Tudor Domain. Lysine-specific demethylase 4A (Homo sapiens), O75164. AlphaScreen JMJD2A-Tudor / H3K4me3 peptide binding. Potency, µM (highest dose often 114 µM), for inactives: at the highest dose activity change, negative = inhibition, usual class: inhibitors. 390,000 compounds, 4.4% hits. AID 504339, 2011; note: % is set by controls: 0 for no effect and ±100 for the full control effect; nearly all actives have a fitted effect of over 50% in size
PLK1 PBD inh: qHTS for Inhibitors of PLK1-PDB (polo-like kinase 1 - polo-box domain): Primary Screen; Potency, µM, without a hit: max response, negative = inhibition, usual class: inhibitors; AID 720504, 2013; Plk1 PBD binding of FITC phosphopeptide, fluorescence polarization; 360,000 compounds, 2.8% hits; Serine/threonine-protein kinase PLK1 (Homo sapiens), P53350; note: series mostly up to about 57 µM; % is set by controls: 0 for no effect and ±100 for the full control effect; nearly all actives have a fitted effect of over 65% in size
HP1b binding inh: HTS for Inhibitors of HP1-beta Chromodomain Interactions with Methylated Histone Tails. AlphaScreen HP1-beta / biotin-H3K9me3 peptide binding. Potency, µM (top dose mostly 114 µM), for the others: at the top dose activity change, negative = inhibition, usual class: inhibitors. 390,000 compounds, 0.56% hits. AID 540317, 2011; note: nearly all actives have a fitted effect of over 70% in size
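Compound inhibition of the preformed complex between 50 nM HP1-beta and 50 nM biotinylated H3K9me3 peptide was read by AlphaScreen. Buffer was PBS pH 7.4 with 0.01% Tween-20. Incubations ran 30 min at room temperature, with 10 ug/mL donor/acceptor beads.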
VDR inhibitor: Inhibitors of the vitamin D receptor (VDR): qHTS; Vitamin D3 receptor (Homo sapiens), P11473; VDR-SRC2-3 peptide fluorescence polarization, 2 h; Potency, µM, inactives show max response, negative = inhibition, hits mostly inhibitors; 400,000 compounds, 0.93% hits; note: % is set by controls: 0 for no effect and ±100 for the full control effect
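FP read-out; VDR + SRC2-3 coactivator peptide; 23 nl compound by pintool; 2 h RT incubation; reagents held at 4 deg C, protected from light.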
BAZ2B inh: qHTS Assay for Inhibitors of BAZ2B. Bromodomain adjacent to zinc finger domain protein 2B (Homo sapiens), Q9UIF8. AlphaScreen BAZ2B-H3K14Ac peptide displacement. Potency, µM (titrated, usually from 114 µM), without a hit: top-dose activity change, negative = inhibition, hits mostly inhibitors. 360,000 compounds, 4.4% hits. AID 504333, 2011; note: % is set by controls: 0 for no effect and ±100 for the full control effect; nearly all actives have a fitted effect of over 60% in size
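AlphaScreen displacement of biotin-H3(5-23)K14Ac peptide (50 nM final) from BAZ2B (50 nM final) in PBS pH 7.4, 0.01% Tween-20; complex preformed 30 min RT, then compounds (top 110 uM) 30 min RT, beads 20 min dark.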
Starred values were filed as active, the others as inactive; ? = inconclusive; / = no result shown; [ ] = remark or other dose. Sampled rows, rich in hits. Any-hit rate of the full collection: about 6.9%. Calls come from the whole dose curve; as a rule, active = well fitted curve in the direction sought with a large enough effect; inconclusive = small, poorly fitted or top-dose-only effect, or another doubt; inactive = no such curve, though single readings can be large; an effect the other way counts as inactive or inconclusive. Potency is the fitted concentration of half-maximal effect.

SMILES | L3MBTL1 inh | JMJD2A Tudor | PLK1 PBD inh | HP1b binding inh | VDR inhibitor | BAZ2B inh
CC1CC(C)CN(C(C(=O)NC2CCCCC2)c2ccnc3ccccc23)C1 (stereo unspecified) | / | / | -3.9% | / | / | /
CCCOC(=O)C1=C(C)NC2=C(C(=O)CCC2)C1c1cccs1 (stereo unspecified) | 0.9% | -14.2% | -5.8% | 15.2% | -4.6% | 6.4%
CCN1CCN(CCOc2ccc(Br)cc2C)CC1 | -7.4% | 17.8µM* | -2.2% | ? | ? | 22.4µM*
c1ccc2c(C[C@@H]3CNCCN3CC3CCCCC3)cccc2c1 | -6.8% | ? | 5.1% | -2.0% | -8.2% | 39.8µM*
O=C(CSc1nccn(-c2ccc(F)c(F)c2)c1=O)NC1CCCC1 | -12.6% | -13.0% | -27.2% | 17.5% | -15.3% | ?
O=C(C1CCCN(C2CC(=O)N(c3ccc(F)cc3)C2=O)C1)N1CCCC1 (stereo unspecified) | / | 31.6µM* | -3.4% | 28.3% | -10.0% | -9.2%
COc1cc(/C=C/c2[nH]c(=O)[nH]c(=O)c2[N+](=O)[O-])cc([N+](=O)[O-])c1O | / | ? | -9.8% | -8.0% | -8.6% | 56.2µM*
CC(C)(C)c1nn(-c2ccccc2)c2[nH]c(=O)c(CNCc3ccco3)cc12 | -5.3% | -19.8%[11.4 µM] | -21.1% | 27.8% | 14.4% | -0.5%
COc1cccc(NC(=O)C2CCCN(c3ncnc4onc(-c5ccc(F)cc5)c34)C2)c1 (stereo unspecified) | / | -7.4% | / | 34.0% | 8.7% | 6.8%[57.1 µM]
O=C(CCCCn1c(=S)[nH]c2ccsc2c1=O)NCc1ccco1 | -4.8% | 25.1µM* | -18.0% | -14.7% | -12.7% | -31.9%
O=C(Nc1ccc(N2CCCCC2)cc1)c1ccc2ccccc2n1 | / | 20µM* | -9.2% | ? | -17.4% | ?
COc1ccc(-c2cc(-c3nc4ccccn4c3NCc3ccccc3)ccc2OC)cc1 | ? | 31.6µM* | -9.4% | ? | -16.7% | /
Cc1ccc(-c2csc(NC(=O)c3cccc(N4C(=O)CCC4=O)c3)n2)o1 | 4.8% | 79.4µM* | -6.8% | -10.7% | ? | -32.5%
COc1ccc(-c2nnc3sc(-c4ccccn4)nn23)cc1 | 4.2% | / | / | / | / | /
O=C(N/N=C/c1cc(Cl)ccc1O)c1ccncc1 | 25.1µM* | ? | 3.36µM* | -11.3% | ? | 20µM*
Cc1nc2ccc(NC(=O)CCS(=O)(=O)c3ccc(Cl)cc3)cc2s1 | -5.1% | -9.0% | 16.8µM* | 19.1% | ? | -5.9%
COc1ccc(OC)c(C2Nc3c(Cl)ccc(C(=O)O)c3C3C=CCC32)c1 (stereo unspecified) | -13.9% | ? | ? | ? | 5.6% | -26.3%
COc1ccc(Cl)cc1NC(=O)NNC(=O)C(=O)Nc1ccc(F)cc1 | / | / | -12.1% | / | / | /
N#CC1=C(S)N(c2ccccc2)C(c2ccc(-c3ccc(Cl)c(Cl)c3)o2)NC1=O (stereo unspecified) | / | ? | ? | -5.9% | 56.2µM* | ?
N#C/C(=N\Nc1ccc(Cl)c(Cl)c1)C(=O)C1CC1 | / | 50.1µM* | ? | ? | 5.8% | 44.7µM*
Cc1ccc(C(=O)Nc2ccc3c(c2)N(C)C(=O)c2ccccc2S3)cc1 | / | -33.7% | / | 14.4% | 14.6% | -4.8%
CC(=O)N1CCc2cc(Br)cc(S(=O)(=O)N3CCN(c4ccccn4)CC3)c21 | 4.7% | 79.4µM* | ? | ? | -22.7% | 6.9%
O=c1[nH]cnc2c1ncn2C1CC(O)C(CO)O1 (stereo unspecified) | / | / | / | / | 4.0% | /
COc1ccccc1-c1nnc2sc(-c3ccc(N(C)C)cc3)nn12 | 10.4% | 1.4% | -7.0% | 33.8% | -12.9% | 5.0%
CC1NC(=O)NC1CCCCC(=O)O (stereo unspecified) | 2.7% | 0.0%[11.4 µM] | 10.6µM* | -19.4% | 1.9% | /
SMILES | L3MBTL1 inh | JMJD2A Tudor | PLK1 PBD inh | HP1b binding inh | VDR inhibitor | BAZ2B inh
O=C(NCc1ccccn1)c1cccc(S(=O)(=O)NCc2ccccc2)c1 | -3.8% | -13.0% | 4.4% | 44.6% | 2.7% | 56.2µM*
CC(C)c1ccc(C2c3c(-c4ccccc4O)n[nH]c3C(=O)N2CCc2ccccc2)cc1 (stereo unspecified) | / | -9.4% | / | 31.1% | -7.6% | -0.9%
COc1ccc(N2CCN(S(=O)(=O)c3cc(-c4cc(C)no4)ccc3C(C)C)CC2)cc1 | / | -4.9% | -2.9% | 29.0% | 24.9% | 10µM*
Cc1ccc(S(=O)(=O)NC(N)=NCCC[C@@H](N)C(=O)Nc2cc(C(F)(F)F)ccc2Cl)cc1 | / | -25.3% | / | / | / | /
CCSc1nc(O)cc(=O)[nH]1 | / | 2.8% | 0.3% | 49.9% | -5.6% | -17.9%
COc1cc(C=Nc2cccc(C)c2)c(O)c([N+](=O)[O-])c1 | -14.9% | ? | -26.7% | -31.9% | -14.8% | 50.1µM*
CC(C)(C)Cc1nnc(NS(=O)(=O)c2ccccc2)s1 | 5.0% | -13.4% | 26.7µM* | -1.3% | -13.0% | -19.3%
CC1(C)CC(=O)C(C(c2cc([N+](=O)[O-])ccc2Cl)C2C(=O)CC(C)(C)CC2=O)C(=O)C1 | / | -2.8% | -22.5% | 54.7% | -13.6% | /
NC(=O)C1CCN(C(=S)c2ccc(-c3ccc(Br)cc3)o2)CC1 | / | -11.3% | 11.9µM* | -6.1% | 2.2% | -15.4%
COc1ccc(C(=O)C2CCCN(Cc3ccc4nonc4c3)C2)cc1OC (stereo unspecified) | -10.3% | -20.4% | -7.9% | 23.1% | -6.5% | -13.4%
Cc1ccc(Nc2ccc(C(N)=O)cc2[N+](=O)[O-])cc1C | -5.0% | ? | -4.2% | -0.4% | -21.5% | -7.3%
COc1ccc(Br)cc1CN1CCN(C(=O)c2ccc(OC)c(OC)c2)CC1 | -9.2% | 14.1µM* | -1.3% | ? | 5.2% | 50.1µM*
COc1ccc(N2CCN(C(=O)C3CCN(S(=O)(=O)c4cn(C)cn4)CC3)CC2)cc1 | / | -7.9% | / | 19.0% | 7.7% | -16.0%
O=C(CCC(=O)OCC(=O)c1ccc(Cl)cc1)Nc1ccc(Oc2ccccc2)cc1 | / | -10.0% | / | 39.0% | -14.5% | 1.1%

Source: PubChem
